An excerpt weighted towards active compounds, which were near 7% of everything screened.
IL-1B inflam inh = inflammasome signaling inhibition, IL-1 beta readout. THP-1 LPS/ATP IL-1B secretion, AlphaLISA, 16 h; hits give low values. activity change, % at 57.5 µM. hit rate 4.7% among 360,000. AID 743279; in the data active = activity change below about -50%; inconclusive = mostly about -30% to -49%; note: % is set by controls: 0 for no effect and ±100 for the full control effect
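THP-1 cells pretreated 1 hr with compounds (up to 57.5 uM final), then stimulated with LPS (250 ng/mL final) plus ATP (1.25 mM final); secreted IL-1B measured by AlphaLISA after 16 hr, decreased signal indicating inhibition.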
ATXN viability = cell viability loss in ATXN counter-screen; S2 cells (HEK-293 line with an ATXN2-luciferase reporter) viability, CellTiter-Fluor protease fluorescence, 24 h; Potency, µM (highest dose often 56.7 µM), most hits filed as cytotoxic; hit rate 0.49% among 400,000; note: potency is the fitted concentration of half-maximal effect; nearly all actives have a fitted effect of over 40% in size
DRD3 agonist = activates the human D3 dopamine receptor | P35462 | D3R DiscoveRx beta-arrestin cells, luminescence, 90 min | max activation, % | hit rate 0.58% among 410,000 | AID 652048; in the data active = max activation above about 30%; note: 0% is about no effect
Target sequence (P35462 whole entry, looked up): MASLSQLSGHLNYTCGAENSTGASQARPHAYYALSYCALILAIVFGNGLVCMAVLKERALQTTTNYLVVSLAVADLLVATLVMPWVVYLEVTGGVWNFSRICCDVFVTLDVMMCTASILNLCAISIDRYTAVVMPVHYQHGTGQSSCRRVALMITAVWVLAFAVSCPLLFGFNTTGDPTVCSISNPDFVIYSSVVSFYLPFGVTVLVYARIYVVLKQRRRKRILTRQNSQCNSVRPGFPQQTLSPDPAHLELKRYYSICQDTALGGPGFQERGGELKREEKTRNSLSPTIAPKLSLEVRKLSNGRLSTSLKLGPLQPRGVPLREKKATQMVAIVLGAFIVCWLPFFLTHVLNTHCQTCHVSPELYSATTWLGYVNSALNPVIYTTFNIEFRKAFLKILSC
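Agonist-mode cell screen: cells plated at 1500/well and incubated overnight at 37 °C, then exposed to library compounds for 90 min at 37 °C. Detection reagent was added for 30–60 min at room temperature, and luminescence was read.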
DRD3 antagonist = blocks the human D3 dopamine receptor. D3R cells, DiscoveRx beta-arrestin luminescence, antagonist mode; hits give low values. max response, negative = inhibition, %. hit rate 2.5% among 360,000. AID 652054; in the data active = max response below about -50%; inconclusive = no clear call, values can overlap the other calls; note: % is set by controls: 0 for no effect and ±100 for the full control effect
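Cells plated overnight at 1500 cells/well, then exposed to library compounds with dopamine controls for 90 minutes at 37 degrees C. DiscoveRx reagent added for 30–60 minutes at room temperature; luminescence read, quantitative HTS format.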
ATXN2 expr inh = inhibitors of ATXN2 expression. HEK-293 ATXN2-luciferase reporter, luminescence, 24 h. Potency, µM (highest dose often 57 µM), inactives show at the highest dose activity change, negative = inhibition, most hits filed as inhibitors. hit rate 0.72% among 360,000. AID 1745845; note: potency is the fitted concentration of half-maximal effect; % is set by controls: 0 for no effect and ±100 for the full control effect; nearly all actives have a fitted effect of over 55% in size
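qHTS (up to 57 uM final) was run with 24 h compound exposure of reporter cells at 37 °C. Each well was multiplexed: SteadyGlo luminescence measured ATXN2-luciferase expression after a fluorogenic Gly-Phe-AFC viability readout (25 uM final).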
a7 integrin act = activates integrin-mediated alleviation for muscular dystrophy | alpha7betagal myoblasts, beta-gal FDG fluorescence, 48 h | Potency, µM (top dose mostly 38.3 µM), without a hit: at the highest dose activation, most hits filed as activators | hit rate 0.064% among 350,000;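 note: potency is the fitted concentration of half-maximal effect; 100% = response of the positive control SU9516; nearly all actives have a fitted effect of over 60% in size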
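alpha7betagal+/- myoblasts (passage 13, 250/well) treated 48 h at 37C with compounds at 1:260 dilution of DMSO stock. Lysed, then beta-galactosidase activity read as FDG fluorescence (ex 480/em 540) after 30 min, with pre-read for autofluorescence.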
Active calls of the source: *; i = inactive; ? = inconclusive; . = no result shown; [ ] = remark or other dose. Unless noted, calls come from the whole dose curve; as a rule, active = well fitted curve in the direction sought with a large enough effect; inconclusive = small, poorly fitted or top-dose-only effect, or another doubt; inactive = no such curve, though single readings can be large; an effect the other way counts as inactive or inconclusive.

SMILES | IL-1B inflam inh | ATXN viability | DRD3 agonist | DRD3 antagonist | ATXN2 expr inh | a7 integrin act
CCCNC(=O)c1cc(Cl)c(NC(=O)C2=C(C)OCCS2)cc1OC | -53.3* | i | 0.1 | -2.9 | 2.2% | 11.3%
CN(C)/C=C1/N=C(c2ccccc2)OC1=O | ? | i | -3.7 | -14.7 | 12.3% | 15.9%
COc1ccc(NC(=O)Nc2nc(C(N)Cc3ccc(C(F)(F)F)cc3)cs2)cc1 (stereo not given) | ? | i | 2.7 | 7.6 | ? | .
COc1ccc(Cn2c(CCC(=O)NCc3ccc(Cl)cc3)nc3cccnc32)cc1 | . | . | 2.8 | . | . | .
CCOC(=O)CNC(=O)Cn1nc(N2CCN(c3ccccc3)CC2)ccc1=O | . | i | 5.3 | . | -7.0% | .
Cn1c(=O)c(=O)n(C)c2cc(N3CCCC3)c(NC(=O)c3ccccc3Cl)cc21 | . | i | 6.8 | . | 0.1% | .
CCc1ccc(-c2nc(CS(=O)CC(=O)NCCCN3CCOCC3)c(C)o2)cc1 (stereo not given) | 37.6 | i | 2.1 | 7.8 | 11.5% | -6.1%
COc1cc(OC)c2c(-c3ccccc3)cc(=O)oc2c1C(CCN1CCCC1)c1ccc2c(c1)OCO2 (stereo not given) | -20.8 | ? | 0.0 | ? | 0.0% | -12.1%
NS(=O)(=O)c1ccc(NC(=S)N2CCC(Cc3ccccc3)CC2)cc1 | -62.2* | i | 5.9 | 0.0 | -17.5% | 2.5%
COc1ccc(C)cc1NC(=O)CN1CCN(C/C=C/c2ccccc2)CC1 | -17.6 | i | -1.0 | -70.0* | -18.7% | -33.4%
Nc1nonc1-c1nc2ccccc2n1Cc1ccc(Cl)cc1 | 5.8 | i | -10.5 | -12.5 | -28.9% | 4.5%
O=S(=O)(NCC1CCCO1)c1ccc(Oc2ccccc2)cc1 (stereo not given) | -3.0 | i | 1.0 | 20.7 | -11.9% | -31.5%
COc1ccc2sc(C)[n+](C)c2c1 | -13.5 | ? | 10.2 | 1.8 | 7.0% | -25.3%
Cc1cc2oc(=O)cc(CN3CCC(C)CC3)c2cc1Cl | -8.1 | ? | -4.0 | -51.5* | 6.1% | -13.7%
CCOc1ccc(S(=O)(=O)N2CCN(S(=O)(=O)c3ccc(C)c(C)c3)CC2)cc1 | -4.9 | i | -7.3 | -4.9 | 13.1% | 15.9%
CCN=c1scc(-c2ccccc2)n1/N=C/c1ccccn1 | -58.1* | ? | -3.4 | -24.6 | ? | -9.5%
O=C(N/N=C\c1cc2c(cc1Cl)OCO2)c1cccnc1 | -10.6 | i | 1.9 | 15.7 | 9.2% | -5.5%
CCCC(c1nnnn1CC1CCCO1)N1CCN(c2cc(Cl)ccc2C)CC1 (stereo not given) | -9.6 | i | -2.9 | -4.6 | -35.0% | 13.7%
C[C@@H]1CN([C@@H](C)CO)C(=O)c2cc(-c3ccncc3)cnc2O[C@H]1CN(C)C(=O)c1cccc(F)c1 | -26.9 | i | 5.4 | 16.8 | 13.5% | -2.9%
O=C(/C=C/c1ccc(Cl)cc1Cl)Nc1cccc(S(=O)(=O)NC2=NCCCCC2)c1 | -68.7* | i | -9.1 | 24.9 | 1.6% | 12.8%
Cn1c(=NC(=O)CS(=O)(=O)c2ccccc2)sc2ccccc21 | 5.8 | i | 3.7 | 1.4 | 51.0% | -3.7%
O=C(/C=C/c1cccc([N+](=O)[O-])c1)NCCSCc1ccc(Cl)cc1Cl | -74.9* | i | 13.5 | -8.9 | ? | -11.1%
C=C1CCC[C@]2(C)C[C@H]3OC(=O)C(CN4CCCCC4CO)[C@H]3CC12 (stereo not given in full) | . | i | -2.2 | ? | 7.3% | -17.4%
COc1cc2ccccc2cc1C(=O)Nc1ccc(Cc2ccncc2)cc1 | -71.5* | ? | 14.9 | 39.8 | -19.2% | 40.9%[7.66 µM]
C=CCC[C@@H](CCCCC)OC(=O)/C=C/[C@H](O)[C@@H](O)C[C@H](O)CC=C | -54.8* | ? | -1.7 | 4.4 | -17.7% | .
SMILES | IL-1B inflam inh | ATXN viability | DRD3 agonist | DRD3 antagonist | ATXN2 expr inh | a7 integrin act
Cc1ccccc1C(=O)NC(=S)Nc1ccc(S(=O)(=O)N2CCOCC2)cc1 | ? | i | -13.0 | -54.4* | -35.2% | 3.1%
CCOC(=O)Cn1cnc2scc(-c3ccc(C)cc3)c2c1=O | -5.5 | i | -9.5 | -15.4 | -8.0% | 23.1%
Nc1cccc2c1C(=O)N(C(=O)/C=C/c1cccc(F)c1)C2=O | -70.2* | i | -2.2 | ? | ? | 0.0%
CC(=O)N1Cc2ccccc2C(C)CC12CCCCC2 (stereo not given) | -8.4 | i | 10.0 | 30.7 | -4.7% | -5.1%
CC(=O)Nc1ccc(C2=NNC(=Nc3ccc(S(=O)(=O)N4CCOCC4)cc3)SC2)cc1 | -52.1* | i | 7.3 | 1.5 | -12.3% | -16.7%
COC(=O)c1ccc(CN2C(=O)c3ccccc3S2(=O)=O)cc1 | 21.4 | i | -6.8 | -9.2 | -7.6% | 7.5%
Cc1ccc(NC(=O)[C@H](NC(=O)[C@@H]2Cc3ccccc3CN2)c2ccccc2)cc1C | -3.9 | i | -20.9 | -101.0* | . | ?
CN1CCC(=C(c2ccccc2)c2ccc(Br)cc2)CC1 | -27.4 | ? | -25.7 | -99.0* | . | -66.5%
COc1ccccc1CNS(=O)(=O)CCNCCc1ccccc1 | 13.5 | i | -33.9 | -73.5* | -6.8% | 27.9%
COc1ccc(Cn2c(C3CC3)nc3ccc(NC(=O)c4cccnc4)cc3c2=O)cc1 | -70.1* | ? | 1.1 | 7.2 | 11.0% | -15.0%
O=C(Cc1sc(Nc2ccccc2)nc1-c1ccccc1)NCc1ccccc1 | -68.4* | i | -1.4 | -11.3 | -3.2% | -5.2%
COc1ccc(CNC(=O)c2ccc3nc(C)c(N(C)Cc4ccc(NC(C)=O)cc4)n3c2)cc1 | -7.0 | i | -7.8 | 18.9 | -7.8% | .
Cc1nc2ccc(NC(=O)c3ccc(Br)o3)cc2s1 | -57.4* | i | -3.0 | -1.9 | 34.1% | 14.1%
CCCN(CCC)CC(O)Cn1c2ccccc2c2ccccc21 (stereo not given) | -75.2* | ? | -12.0 | -10.3 | -25.2% | 7.4%
CCOCCCNCc1c(Cl)cccc1Cl | -5.2 | i | -6.2 | ? | -3.7% | ?
CCc1ccc2c(c1)C1(C(=O)N2)N2CCCC2C(C(=O)c2ccc3ccccc3c2)C12C(=O)Nc1ccccc12 (stereo not given) | -99.3* | ? | 2.7 | -1.9 | ? | -48.1%
C=CCn1c(=N)n(CC(=O)c2ccc(Br)cc2)c2ccccc21 | -83.5* | i | -7.0 | -7.9 | -32.4% | -28.9%
Cc1ccc(OCCn2cc(C(=O)c3ccco3)c3ccccc32)cc1C | . | i | 8.2 | . | -3.0% | .
OC(CN1CCN(c2ccccc2F)CC1)c1ccc(F)cc1 (stereo not given) | 10.4 | i | 36.4* | -8.4 | -7.8% | -11.6%
COc1ccc(NS(=O)(=O)c2cccc(C(=O)N/N=C(\C)c3ccc(-n4ccnc4)cc3)c2)cc1 | -11.0 | i | -4.7 | -3.8 | -4.5% | 3.7%
CC(=O)N1N=C(c2cccc(O)c2)CC1c1cccs1 (stereo not given) | -12.1 | i | 7.8 | 27.2 | 26.2% | -11.8%

Compound activity deposited in PubChem by National Center for Advancing Translational Sciences (NCATS).
